# Assay results reported in the supplement of paper PMC11732987, “Enantioselective OTUD7B fragment discovery through chemoproteomics screening and high-throughput optimisation” (Communications Chemistry, 2025).
# Values without a mark were called inactive.
# Legend:
# Experiment in all cases: log2 ratio of Biotin-Ahx-Ub-VS probe labelling (fragment/DMSO); higher = less target engagement (more negative = stronger competition), active = hit call of the paper (q ≤ 0.05, log2 ratio ≤ -1)
# Conditions in all cases: compound concentration: 200 uM; treatment time: 3 h
# USP42 = biological target: T1, USP42 (UniProt Q9H9J4)
# T1 sequence (whole entry): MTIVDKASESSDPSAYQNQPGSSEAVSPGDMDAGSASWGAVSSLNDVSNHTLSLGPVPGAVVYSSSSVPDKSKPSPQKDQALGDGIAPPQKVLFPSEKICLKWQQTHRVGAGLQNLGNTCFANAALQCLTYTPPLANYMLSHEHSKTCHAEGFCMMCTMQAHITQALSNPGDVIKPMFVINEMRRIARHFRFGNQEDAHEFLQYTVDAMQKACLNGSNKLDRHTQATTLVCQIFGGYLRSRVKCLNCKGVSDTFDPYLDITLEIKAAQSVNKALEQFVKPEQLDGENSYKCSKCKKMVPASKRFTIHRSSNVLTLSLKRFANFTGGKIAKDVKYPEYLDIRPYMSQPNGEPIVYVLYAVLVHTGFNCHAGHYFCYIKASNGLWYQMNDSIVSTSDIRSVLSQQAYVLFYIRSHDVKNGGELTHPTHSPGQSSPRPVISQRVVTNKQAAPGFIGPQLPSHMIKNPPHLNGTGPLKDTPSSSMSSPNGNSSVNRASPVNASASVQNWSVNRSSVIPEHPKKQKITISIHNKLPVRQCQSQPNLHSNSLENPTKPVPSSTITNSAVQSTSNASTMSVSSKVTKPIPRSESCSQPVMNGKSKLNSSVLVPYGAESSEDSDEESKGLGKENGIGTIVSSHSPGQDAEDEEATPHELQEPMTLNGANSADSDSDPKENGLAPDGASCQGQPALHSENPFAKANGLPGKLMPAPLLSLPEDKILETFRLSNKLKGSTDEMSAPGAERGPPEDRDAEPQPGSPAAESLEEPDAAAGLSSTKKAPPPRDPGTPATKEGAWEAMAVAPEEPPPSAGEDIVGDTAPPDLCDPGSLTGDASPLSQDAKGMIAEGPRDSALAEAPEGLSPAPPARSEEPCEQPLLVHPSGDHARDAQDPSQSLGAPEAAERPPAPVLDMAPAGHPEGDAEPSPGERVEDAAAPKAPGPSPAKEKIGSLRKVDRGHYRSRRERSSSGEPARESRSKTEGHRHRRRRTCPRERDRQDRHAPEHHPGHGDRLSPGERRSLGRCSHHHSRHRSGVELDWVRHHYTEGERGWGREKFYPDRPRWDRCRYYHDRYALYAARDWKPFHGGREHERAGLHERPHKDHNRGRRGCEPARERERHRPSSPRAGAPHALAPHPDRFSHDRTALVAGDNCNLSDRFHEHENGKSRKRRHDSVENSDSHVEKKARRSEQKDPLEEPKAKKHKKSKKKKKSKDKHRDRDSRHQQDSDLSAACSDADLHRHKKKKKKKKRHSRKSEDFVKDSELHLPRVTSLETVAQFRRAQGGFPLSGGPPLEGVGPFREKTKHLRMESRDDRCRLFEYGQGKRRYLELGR
# Method in brief: (§1)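 The table lists average log2 ratios of fragment over vehicle, from an unpaired t-test on global-median-normalised Spectronaut label-free quantities. Proteins with ≥2 unique peptides were used. Samples were HEK293T lysate (495 µg) treated in triplicate with fragment at 200 µM or vehicle for 3 h, then with Biotin-Ahx-Ub-VS (0.5 µM final) for 1 h, with labelled DUBs NeutrAvidin-enriched and run by diaPASEF LC-MS/MS.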
# USP46 = USP46 (UniProt P62068)
# Sequence of USP46 (P62068 whole entry): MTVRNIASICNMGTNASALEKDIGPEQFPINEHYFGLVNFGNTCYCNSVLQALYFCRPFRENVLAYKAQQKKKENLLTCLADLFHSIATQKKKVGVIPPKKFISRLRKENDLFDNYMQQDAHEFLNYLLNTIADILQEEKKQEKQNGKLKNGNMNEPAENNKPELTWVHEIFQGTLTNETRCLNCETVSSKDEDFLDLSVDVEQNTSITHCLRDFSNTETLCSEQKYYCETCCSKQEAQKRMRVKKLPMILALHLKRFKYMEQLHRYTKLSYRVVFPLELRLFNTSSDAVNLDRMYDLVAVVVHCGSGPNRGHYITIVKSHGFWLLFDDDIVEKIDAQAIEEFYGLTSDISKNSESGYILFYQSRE
# Method in brief: as §1
# USP47 = biological target: T2, USP47 (UniProt Q96K76)
# T2 sequence (whole entry): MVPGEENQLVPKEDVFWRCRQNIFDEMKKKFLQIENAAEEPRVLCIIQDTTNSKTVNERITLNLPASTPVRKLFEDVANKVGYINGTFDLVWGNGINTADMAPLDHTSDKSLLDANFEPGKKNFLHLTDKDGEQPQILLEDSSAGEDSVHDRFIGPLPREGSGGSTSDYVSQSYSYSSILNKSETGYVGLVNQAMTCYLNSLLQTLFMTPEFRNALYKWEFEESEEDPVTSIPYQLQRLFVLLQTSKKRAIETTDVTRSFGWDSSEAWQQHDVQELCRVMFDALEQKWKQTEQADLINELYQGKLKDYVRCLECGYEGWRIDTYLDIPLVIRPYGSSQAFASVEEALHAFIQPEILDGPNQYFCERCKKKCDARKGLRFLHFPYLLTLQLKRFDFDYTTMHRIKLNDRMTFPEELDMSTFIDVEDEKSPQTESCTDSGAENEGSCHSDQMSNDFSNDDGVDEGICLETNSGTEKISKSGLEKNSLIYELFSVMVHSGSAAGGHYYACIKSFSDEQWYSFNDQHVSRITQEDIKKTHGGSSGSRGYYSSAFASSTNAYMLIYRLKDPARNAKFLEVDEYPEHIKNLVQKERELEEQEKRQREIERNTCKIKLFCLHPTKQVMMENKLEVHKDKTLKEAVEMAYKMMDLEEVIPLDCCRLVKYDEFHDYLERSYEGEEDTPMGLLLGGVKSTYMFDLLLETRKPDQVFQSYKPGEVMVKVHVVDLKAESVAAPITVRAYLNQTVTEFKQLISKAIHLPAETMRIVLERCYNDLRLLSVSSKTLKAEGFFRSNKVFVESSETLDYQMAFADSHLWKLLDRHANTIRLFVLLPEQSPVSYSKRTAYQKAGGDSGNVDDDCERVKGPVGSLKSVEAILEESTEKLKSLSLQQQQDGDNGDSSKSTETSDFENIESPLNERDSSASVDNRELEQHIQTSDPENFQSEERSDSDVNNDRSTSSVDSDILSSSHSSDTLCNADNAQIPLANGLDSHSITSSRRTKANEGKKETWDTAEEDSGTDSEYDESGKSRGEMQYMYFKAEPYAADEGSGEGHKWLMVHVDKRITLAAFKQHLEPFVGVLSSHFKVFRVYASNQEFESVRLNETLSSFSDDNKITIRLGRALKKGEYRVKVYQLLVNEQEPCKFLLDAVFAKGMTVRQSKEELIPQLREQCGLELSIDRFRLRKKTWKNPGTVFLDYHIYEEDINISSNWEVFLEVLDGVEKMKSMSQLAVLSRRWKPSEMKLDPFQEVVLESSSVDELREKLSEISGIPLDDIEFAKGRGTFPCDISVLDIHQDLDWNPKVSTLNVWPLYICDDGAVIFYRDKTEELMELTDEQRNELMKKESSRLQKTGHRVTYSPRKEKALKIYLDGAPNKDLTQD
# Method in brief: as §1
# USP48 = biological target: T3, USP48 (UniProt Q86UV5)
# T3 sequence (whole entry): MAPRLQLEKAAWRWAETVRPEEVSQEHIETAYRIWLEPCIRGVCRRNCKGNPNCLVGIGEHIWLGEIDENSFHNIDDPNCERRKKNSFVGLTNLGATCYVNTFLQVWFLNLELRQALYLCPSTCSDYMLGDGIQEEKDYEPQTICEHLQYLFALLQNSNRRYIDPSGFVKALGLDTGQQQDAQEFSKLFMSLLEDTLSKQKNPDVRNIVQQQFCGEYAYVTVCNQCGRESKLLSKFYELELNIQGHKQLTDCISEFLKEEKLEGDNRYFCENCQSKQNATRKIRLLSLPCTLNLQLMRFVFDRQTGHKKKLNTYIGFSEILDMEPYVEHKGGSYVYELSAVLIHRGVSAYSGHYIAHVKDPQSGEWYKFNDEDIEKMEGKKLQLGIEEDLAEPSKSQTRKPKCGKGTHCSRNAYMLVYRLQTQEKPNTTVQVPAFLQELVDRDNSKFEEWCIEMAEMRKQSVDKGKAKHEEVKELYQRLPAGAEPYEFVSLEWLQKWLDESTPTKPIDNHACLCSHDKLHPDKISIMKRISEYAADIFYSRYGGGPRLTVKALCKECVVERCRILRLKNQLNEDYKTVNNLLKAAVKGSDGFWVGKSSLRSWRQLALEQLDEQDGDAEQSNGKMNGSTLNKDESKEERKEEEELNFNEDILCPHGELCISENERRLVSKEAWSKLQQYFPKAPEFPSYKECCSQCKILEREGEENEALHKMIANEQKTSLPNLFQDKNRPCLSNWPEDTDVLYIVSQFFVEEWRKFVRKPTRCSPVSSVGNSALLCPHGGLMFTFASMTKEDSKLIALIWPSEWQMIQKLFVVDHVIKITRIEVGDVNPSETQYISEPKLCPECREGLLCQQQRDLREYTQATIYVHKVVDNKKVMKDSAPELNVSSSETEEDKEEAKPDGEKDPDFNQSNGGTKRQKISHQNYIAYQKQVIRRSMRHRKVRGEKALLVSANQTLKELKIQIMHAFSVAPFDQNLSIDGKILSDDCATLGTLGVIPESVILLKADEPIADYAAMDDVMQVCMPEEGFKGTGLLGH
# Method in brief: as §1
# USP5 = biological target: T4, USP5 (UniProt P45974)
# T4 sequence (whole entry): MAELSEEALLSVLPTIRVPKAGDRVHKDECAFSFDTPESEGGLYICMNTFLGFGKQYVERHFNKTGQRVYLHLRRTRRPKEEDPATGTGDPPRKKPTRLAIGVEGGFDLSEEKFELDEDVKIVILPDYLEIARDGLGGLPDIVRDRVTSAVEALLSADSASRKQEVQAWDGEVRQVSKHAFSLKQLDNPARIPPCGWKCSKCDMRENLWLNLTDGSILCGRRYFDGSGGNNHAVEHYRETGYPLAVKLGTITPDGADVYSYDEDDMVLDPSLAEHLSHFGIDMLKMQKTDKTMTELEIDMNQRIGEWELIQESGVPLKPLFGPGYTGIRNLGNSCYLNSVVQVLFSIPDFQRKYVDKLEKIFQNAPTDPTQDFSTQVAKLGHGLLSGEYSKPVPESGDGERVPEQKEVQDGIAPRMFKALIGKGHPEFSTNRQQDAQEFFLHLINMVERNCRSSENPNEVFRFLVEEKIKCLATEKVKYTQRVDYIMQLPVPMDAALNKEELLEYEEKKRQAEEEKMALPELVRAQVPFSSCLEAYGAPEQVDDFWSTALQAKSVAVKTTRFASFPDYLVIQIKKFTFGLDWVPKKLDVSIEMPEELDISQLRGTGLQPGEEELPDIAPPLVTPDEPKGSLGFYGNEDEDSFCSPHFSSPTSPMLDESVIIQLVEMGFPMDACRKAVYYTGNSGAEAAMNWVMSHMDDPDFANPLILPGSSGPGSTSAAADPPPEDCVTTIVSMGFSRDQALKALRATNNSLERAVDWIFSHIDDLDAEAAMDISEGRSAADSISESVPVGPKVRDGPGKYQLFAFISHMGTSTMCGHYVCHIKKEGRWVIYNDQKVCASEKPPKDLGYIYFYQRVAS
# Method in brief: as §1
# USP54 = USP54 (UniProt Q70EL1)
# Sequence of USP54 (Q70EL1 whole entry): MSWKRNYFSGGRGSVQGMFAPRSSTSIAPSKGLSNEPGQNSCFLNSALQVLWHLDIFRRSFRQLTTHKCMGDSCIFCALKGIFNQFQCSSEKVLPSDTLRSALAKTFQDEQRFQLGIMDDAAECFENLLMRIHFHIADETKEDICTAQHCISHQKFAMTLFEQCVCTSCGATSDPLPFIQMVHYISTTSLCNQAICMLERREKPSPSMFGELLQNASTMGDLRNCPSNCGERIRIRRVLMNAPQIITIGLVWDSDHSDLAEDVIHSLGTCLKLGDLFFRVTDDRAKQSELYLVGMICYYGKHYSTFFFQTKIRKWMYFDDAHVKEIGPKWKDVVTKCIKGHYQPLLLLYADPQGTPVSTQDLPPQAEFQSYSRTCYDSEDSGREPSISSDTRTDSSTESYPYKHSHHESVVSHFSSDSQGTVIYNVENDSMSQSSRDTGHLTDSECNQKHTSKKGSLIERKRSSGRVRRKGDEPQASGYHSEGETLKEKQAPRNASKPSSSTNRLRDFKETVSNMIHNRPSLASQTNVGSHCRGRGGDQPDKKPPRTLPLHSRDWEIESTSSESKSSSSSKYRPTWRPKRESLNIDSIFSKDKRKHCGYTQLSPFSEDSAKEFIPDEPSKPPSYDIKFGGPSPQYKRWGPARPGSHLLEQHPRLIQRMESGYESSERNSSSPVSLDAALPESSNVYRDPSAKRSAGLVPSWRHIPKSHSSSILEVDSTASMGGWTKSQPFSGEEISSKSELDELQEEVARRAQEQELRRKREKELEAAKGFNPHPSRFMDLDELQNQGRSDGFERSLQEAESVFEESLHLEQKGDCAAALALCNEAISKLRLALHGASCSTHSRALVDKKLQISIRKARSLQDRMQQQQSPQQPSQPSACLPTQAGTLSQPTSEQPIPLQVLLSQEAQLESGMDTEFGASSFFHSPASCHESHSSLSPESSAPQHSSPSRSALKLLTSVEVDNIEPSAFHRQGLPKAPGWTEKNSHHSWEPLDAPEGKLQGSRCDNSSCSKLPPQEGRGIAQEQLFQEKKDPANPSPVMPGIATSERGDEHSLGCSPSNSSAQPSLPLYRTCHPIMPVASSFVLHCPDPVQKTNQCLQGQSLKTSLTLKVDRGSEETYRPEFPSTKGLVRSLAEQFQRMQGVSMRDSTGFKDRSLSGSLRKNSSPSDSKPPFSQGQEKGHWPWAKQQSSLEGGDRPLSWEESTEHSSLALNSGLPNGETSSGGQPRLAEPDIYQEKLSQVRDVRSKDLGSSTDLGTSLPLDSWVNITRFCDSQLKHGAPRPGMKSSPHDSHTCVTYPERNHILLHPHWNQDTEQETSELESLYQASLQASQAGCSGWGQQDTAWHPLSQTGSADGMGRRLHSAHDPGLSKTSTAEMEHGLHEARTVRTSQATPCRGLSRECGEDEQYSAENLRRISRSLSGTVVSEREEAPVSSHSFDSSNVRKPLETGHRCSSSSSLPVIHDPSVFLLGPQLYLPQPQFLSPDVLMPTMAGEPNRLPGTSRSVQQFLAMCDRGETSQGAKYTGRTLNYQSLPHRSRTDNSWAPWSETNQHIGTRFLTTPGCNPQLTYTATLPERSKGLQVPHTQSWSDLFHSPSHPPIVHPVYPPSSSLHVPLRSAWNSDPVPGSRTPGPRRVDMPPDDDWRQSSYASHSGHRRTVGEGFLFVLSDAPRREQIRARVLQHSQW
# Method in brief: as §1
# USP7 = USP7 (UniProt Q93009)
# Sequence of USP7 (Q93009 whole entry, looked up): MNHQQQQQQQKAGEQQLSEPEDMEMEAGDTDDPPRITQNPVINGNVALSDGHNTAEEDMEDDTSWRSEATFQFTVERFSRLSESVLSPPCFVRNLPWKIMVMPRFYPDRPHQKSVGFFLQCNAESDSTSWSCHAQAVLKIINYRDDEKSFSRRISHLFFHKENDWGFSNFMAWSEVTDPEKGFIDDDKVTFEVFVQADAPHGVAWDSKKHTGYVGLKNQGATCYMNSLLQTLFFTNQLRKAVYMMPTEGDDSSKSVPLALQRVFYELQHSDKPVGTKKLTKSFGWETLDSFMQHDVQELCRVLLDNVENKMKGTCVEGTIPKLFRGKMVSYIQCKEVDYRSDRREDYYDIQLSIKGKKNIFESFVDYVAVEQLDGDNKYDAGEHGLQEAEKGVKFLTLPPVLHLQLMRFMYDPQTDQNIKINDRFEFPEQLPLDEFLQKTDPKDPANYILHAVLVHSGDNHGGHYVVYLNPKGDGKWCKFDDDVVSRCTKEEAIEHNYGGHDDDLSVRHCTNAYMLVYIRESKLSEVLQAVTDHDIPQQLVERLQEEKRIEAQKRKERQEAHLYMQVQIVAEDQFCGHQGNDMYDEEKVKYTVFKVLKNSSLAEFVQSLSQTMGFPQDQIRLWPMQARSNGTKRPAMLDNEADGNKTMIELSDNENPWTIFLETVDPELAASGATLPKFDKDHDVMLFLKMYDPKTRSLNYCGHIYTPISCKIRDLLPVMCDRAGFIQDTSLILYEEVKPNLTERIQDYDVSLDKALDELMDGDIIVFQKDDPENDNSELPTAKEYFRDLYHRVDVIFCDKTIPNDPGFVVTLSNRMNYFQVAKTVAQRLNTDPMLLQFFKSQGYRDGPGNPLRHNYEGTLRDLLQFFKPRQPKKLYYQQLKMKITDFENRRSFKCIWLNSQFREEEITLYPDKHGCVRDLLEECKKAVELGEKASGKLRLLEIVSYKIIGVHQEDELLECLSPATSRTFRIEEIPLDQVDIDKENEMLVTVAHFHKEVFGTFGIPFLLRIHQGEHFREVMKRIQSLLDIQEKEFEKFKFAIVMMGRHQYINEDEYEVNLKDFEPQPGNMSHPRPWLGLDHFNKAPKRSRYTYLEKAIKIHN
# Method in brief: as §1
# USP8 = biological target: T5, USP8 (UniProt P40818)
# T5 sequence (whole entry): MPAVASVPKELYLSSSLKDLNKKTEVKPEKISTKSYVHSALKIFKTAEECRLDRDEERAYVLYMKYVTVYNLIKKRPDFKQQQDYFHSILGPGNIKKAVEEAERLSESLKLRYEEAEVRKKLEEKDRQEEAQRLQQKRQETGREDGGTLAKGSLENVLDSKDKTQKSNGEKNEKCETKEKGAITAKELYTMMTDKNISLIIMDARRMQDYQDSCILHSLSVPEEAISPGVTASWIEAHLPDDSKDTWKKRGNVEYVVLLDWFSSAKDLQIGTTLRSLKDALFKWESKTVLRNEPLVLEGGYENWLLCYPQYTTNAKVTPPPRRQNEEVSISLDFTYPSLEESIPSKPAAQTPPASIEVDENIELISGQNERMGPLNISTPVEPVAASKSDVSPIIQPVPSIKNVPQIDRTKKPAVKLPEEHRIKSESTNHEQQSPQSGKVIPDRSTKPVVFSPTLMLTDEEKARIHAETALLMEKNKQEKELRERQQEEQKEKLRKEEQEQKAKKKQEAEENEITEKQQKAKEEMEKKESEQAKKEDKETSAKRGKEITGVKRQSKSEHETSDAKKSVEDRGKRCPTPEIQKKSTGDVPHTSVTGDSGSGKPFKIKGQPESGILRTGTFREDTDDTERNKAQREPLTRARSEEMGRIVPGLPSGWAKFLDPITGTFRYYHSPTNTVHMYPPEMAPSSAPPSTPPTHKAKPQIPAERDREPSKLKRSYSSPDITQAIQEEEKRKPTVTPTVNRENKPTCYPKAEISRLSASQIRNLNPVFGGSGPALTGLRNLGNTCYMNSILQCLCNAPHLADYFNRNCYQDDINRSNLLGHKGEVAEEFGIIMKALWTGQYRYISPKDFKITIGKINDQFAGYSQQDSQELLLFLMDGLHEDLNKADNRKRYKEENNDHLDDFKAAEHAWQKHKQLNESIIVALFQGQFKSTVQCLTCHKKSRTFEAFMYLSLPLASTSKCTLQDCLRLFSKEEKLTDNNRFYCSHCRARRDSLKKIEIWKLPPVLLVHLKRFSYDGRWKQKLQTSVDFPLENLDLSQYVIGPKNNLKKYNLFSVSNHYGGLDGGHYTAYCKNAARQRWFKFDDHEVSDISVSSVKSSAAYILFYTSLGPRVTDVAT
# Method in brief: as §1
# USP9X = USP9X (UniProt Q93008)
# Method in brief: as §1
# UniProt O00487 = biological target: UniProt O00487
# Sequence of UniProt O00487 (O00487 whole entry): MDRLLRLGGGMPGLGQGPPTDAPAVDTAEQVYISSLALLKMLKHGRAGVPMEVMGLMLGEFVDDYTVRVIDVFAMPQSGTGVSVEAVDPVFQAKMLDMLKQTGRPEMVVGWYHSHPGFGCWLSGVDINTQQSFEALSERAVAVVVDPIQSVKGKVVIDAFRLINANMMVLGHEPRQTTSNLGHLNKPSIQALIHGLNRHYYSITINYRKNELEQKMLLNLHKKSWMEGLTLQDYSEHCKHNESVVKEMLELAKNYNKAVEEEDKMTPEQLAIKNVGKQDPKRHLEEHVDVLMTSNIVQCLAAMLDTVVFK
# Method in brief: as §1
structure (smiles),measurement,setting,value
O=C(CCl)N1c2ccccc2NC(=O)C12CCCC2,log2 ratio of Biotin-Ahx-Ub-VS probe labelling,USP42,0.622
same,log2 ratio of Biotin-Ahx-Ub-VS probe labelling,USP46,-0.278
same,log2 ratio of Biotin-Ahx-Ub-VS probe labelling,USP47,0.0188
same,log2 ratio of Biotin-Ahx-Ub-VS probe labelling,USP48,-1.04 (active)
same,log2 ratio of Biotin-Ahx-Ub-VS probe labelling,USP5,0.581
same,log2 ratio of Biotin-Ahx-Ub-VS probe labelling,USP54,-0.355
same,log2 ratio of Biotin-Ahx-Ub-VS probe labelling,USP7,-2.11 (active)
same,log2 ratio of Biotin-Ahx-Ub-VS probe labelling,USP8,0.279
same,log2 ratio of Biotin-Ahx-Ub-VS probe labelling,USP9X,-0.316
same,log2 ratio of Biotin-Ahx-Ub-VS probe labelling,UniProt O00487,0.0785
